Results taken from PubChem BioAssay (EPA / NIEHS).
Results filed as inconclusive are left out. Calls of active or inactive are those of the source. The calls were made as follows: active = hit-call score of the fitted dose curve at least 0.9, where 1 is the maximum; inconclusive = response in the unintended direction; inactive = score below 0.9.

What was measured:
[1] = target: Estrogen receptor (Homo sapiens) (UniProt P03372); assay: OT_ER_ERaERa_1440: Odyssey Thera (OT) 24-hour HEK293T Protein-Complementation Assay for Estrogen Receptor-alpha/-alpha Homodimer (AID 2283349);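 also: hits raise fluorescence above DMSO for agonists and antagonists alike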
Sequence of Estrogen receptor (Homo sapiens) (P03372 whole entry, looked up, the tested form may be a part): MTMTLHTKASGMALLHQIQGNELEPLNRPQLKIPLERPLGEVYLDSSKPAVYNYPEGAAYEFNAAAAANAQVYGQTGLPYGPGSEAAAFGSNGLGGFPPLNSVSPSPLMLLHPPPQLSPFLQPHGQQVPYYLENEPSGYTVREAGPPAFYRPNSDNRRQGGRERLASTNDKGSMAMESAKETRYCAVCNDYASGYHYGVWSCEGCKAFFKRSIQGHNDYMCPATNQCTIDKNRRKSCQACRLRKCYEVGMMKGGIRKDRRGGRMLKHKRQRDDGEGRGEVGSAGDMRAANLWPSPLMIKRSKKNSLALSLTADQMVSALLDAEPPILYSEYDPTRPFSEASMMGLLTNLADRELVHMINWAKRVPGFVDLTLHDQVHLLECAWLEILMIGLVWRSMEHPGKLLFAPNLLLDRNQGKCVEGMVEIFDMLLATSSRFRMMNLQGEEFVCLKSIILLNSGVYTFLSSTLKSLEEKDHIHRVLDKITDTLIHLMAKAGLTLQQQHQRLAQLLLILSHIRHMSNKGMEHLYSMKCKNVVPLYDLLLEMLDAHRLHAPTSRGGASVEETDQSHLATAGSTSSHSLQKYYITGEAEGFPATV
Method in brief: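 HEK293T, stable ERα LBD (aa 310-547) homodimer PCA; 24 h compound exposure; mean fluorescence intensity (nuclear for agonists, nuclear plus cytoplasmic for antagonists) vs vehicle; positive fitting direction, DMSO baseline.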

[2] = target: Estrogen receptor (Homo sapiens) (UniProt P03372); assay: OT_ER_ERaERa_0480: Odyssey Thera (OT) 8-hour HEK293T Protein-Complementation Assay for Estrogen Receptor-alpha/-alpha Homodimer (AID 2283351);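 also: rise in fluorescence from reassembled reporter fragments on ERα LBD homodimer in nucleus or whole cell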
Method in brief: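 HEK293T cells stably expressing a PCA pair of ER alpha LBD (residues 310-547) were dosed for 8 hours. The gain in fluorescence intensity, nuclear for agonists and whole-cell for antagonists, was measured by laser scanning cytometry against DMSO vehicle.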

[3] = target: Androgen Receptor/SRC-1 Co-activator, AR (gene 367) (UniProt P10275); assay: OT_AR_ARSRC1_0960: Odyssey Thera (OT) 16-hour HEK293T Protein-Complementation Assay for Androgen Receptor/SRC-1 Co-activator (AID 2283353);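 also: actives raise the signal above DMSO so potency reflects increased AR and SRC-1 complex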
Sequence of Androgen Receptor/SRC-1 Co-activator, AR (gene 367) (P10275 whole entry, looked up, the tested form may be a part): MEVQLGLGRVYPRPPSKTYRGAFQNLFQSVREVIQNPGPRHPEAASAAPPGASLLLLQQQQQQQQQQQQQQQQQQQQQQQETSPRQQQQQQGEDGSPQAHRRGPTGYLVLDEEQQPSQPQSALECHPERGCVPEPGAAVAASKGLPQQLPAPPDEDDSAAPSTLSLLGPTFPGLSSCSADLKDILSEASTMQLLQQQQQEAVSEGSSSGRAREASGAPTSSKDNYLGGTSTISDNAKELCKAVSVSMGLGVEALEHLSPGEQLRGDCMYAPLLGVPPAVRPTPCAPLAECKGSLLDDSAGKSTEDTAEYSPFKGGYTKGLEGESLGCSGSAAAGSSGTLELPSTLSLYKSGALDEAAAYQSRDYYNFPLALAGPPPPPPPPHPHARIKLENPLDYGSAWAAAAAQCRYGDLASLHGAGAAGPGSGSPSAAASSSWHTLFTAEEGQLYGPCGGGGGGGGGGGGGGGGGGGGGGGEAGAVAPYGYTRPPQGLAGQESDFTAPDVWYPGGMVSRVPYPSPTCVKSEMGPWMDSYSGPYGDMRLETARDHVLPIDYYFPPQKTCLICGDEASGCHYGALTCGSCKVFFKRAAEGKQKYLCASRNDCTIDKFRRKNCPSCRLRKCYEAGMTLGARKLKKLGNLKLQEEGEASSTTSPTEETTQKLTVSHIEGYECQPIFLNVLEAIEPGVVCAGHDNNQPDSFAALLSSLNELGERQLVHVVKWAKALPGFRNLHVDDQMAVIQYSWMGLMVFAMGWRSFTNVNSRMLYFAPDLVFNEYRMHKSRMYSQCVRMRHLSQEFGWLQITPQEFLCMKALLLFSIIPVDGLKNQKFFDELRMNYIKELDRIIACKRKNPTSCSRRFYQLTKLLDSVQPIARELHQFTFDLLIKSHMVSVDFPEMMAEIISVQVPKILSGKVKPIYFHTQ
Description: OT_AR_ARSRC1_0960 is a cell-based, single-readout assay that uses HEK293T, a human kidney cell line, with measurements taken at 16 hours after chemical dosing in a 384-well plate.OT_AR_ARSRC1_0960 is one of one assay component(s) measured or calculated from the OT_AR_ARSRC1_0960 assay. It is designed to make measurements of protein fragment complementation, a form of binding reporter, as detected with fluorescence intensity signals by Protein-fragment Complementation technology.Data from the assay component OT_AR_ARSRC1_0960 was analyzed into 1 assay endpoint. This assay endpoint, OT_AR_ARSRC1_0960, was analyzed in the positive analysis fitting direction relative to DMSO as the negative control and baseline of activity. Using a type of binding reporter, measures of receptor for gain-of-signal activity can be used to understand the binding at the pathway-level as they relate to the gene AR. Furthermore, this assay endpoint can be referred to as a primary readout, because the performed assay has only produced 1 assay endpoint. To generalize the intended target to other relatable targets, this assay endpoint is annotated to the nuclear receptor intended target family, where the subfamily is steroidal.
Protein-fragment complementation assay, or PCA, is a method for the identification and quantification of protein-protein interactions. In the PCA, the proteins of interest ("bait" and "prey") are each covalently linked to fragments of a third protein (e.g. DHFR, which acts as a "reporter"). Interaction between the bait and the prey proteins brings the fragments of the reporter protein in close proximity to allow them to form a functional reporter protein whose activity can be measured. The OT AR / SRC-1 assay assessed androgen receptor chemical interactions using a rapidly maturing, intensely fluorescent mutant of YFP known as Venus, rationally dissected into two separate fragments. […] Fusion constructs were transfected into HEK293T cells with a (Gly4Ser)2 linker between the AR/SRC-1 and YFP fragment genes to facilitate complementation when interacting proteins bring fragments into close proximity. The construct is stably expressed in HEK293T cells. […] Images were acquired on an Evotec Opera at 2 wavelengths (488 and 635nm), and the ratio of fluorescence in the nucleus relative to fluorescence in the cytoplasm (N/C Ratio) in the 488nm channel was calculated for a minimum of 400 cells per image. Both agonists and antagonists of the AR receptor induce nuclear translocation to varying degrees. […] The OT AR/SRC-1 assay was also run for 16 hours (see description for OT_AR_ARSRC1_0960).

[4] = target: Androgen Receptor/SRC-1 Co-activator, AR (gene 367) (UniProt P10275); assay: OT_AR_ARSRC1_0480: Odyssey Thera (OT) 8-hour HEK293T Protein-Complementation Assay for Androgen Receptor/SRC-1 Co-activator (AID 2283354);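 also: hits raise the complementation signal above DMSO so AC50 marks enhancers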
Method in brief: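 Reconstituted split-Venus YFP signal from AR–SRC-1 interaction, read by imaging 8 h post-dose in stable HEK293T lines. The 488 nm nucleus-to-cytoplasm ratio (≥400 cells/image) was fitted upward against DMSO.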

[5] = target: Estrogen receptor (Homo sapiens) + Estrogen receptor beta (Homo sapiens) (UniProt P03372+Q92731); assay: OT_ER_ERaERb_0480: Odyssey Thera (OT) 8-hour HEK293T Protein-Complementation Assay for Estrogen Receptor-alpha/-beta Heterodimer (AID 2283352)
Sequence of Estrogen receptor (Homo sapiens) + Estrogen receptor beta (Homo sapiens) (P03372 whole entry, looked up, the tested form may be a part): as the sequence (P03372 whole entry, looked up, the tested form may be a part) above
Sequence of Estrogen receptor (Homo sapiens) + Estrogen receptor beta (Homo sapiens) (Q92731 whole entry, looked up, the tested form may be a part): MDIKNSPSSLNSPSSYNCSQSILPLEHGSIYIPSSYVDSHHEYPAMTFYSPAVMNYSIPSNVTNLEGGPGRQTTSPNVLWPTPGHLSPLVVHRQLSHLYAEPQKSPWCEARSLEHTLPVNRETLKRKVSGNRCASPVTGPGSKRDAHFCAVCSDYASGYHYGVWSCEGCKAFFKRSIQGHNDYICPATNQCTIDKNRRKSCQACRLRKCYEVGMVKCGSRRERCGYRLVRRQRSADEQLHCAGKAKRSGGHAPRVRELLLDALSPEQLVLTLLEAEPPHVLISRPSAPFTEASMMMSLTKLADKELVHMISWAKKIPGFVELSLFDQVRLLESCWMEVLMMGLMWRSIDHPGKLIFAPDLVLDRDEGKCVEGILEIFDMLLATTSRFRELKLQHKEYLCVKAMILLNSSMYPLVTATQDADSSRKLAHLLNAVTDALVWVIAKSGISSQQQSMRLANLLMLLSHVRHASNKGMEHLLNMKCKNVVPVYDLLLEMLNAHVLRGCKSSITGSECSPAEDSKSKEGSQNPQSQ
Method in brief: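 HEK293T cells expressing ER-alpha/ER-beta LBD fusions to complementary reporter fragments were dosed with compound for 8 hours. Heterodimer formation was read as increased nuclear (agonist) or nuclear plus cytoplasmic (antagonist) mean fluorescence intensity versus DMSO vehicle.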

`CC(CC=O)CCCC(C)(C)O` (configuration not stated) was tested, and the outcome [1] was “inactive”, the outcome [2] was “inactive” and the outcome [3] was “inactive”. The outcome [4] was “inactive”.

With `CCCCCCCC/C=C\CCCCCCCC(=O)O` the outcome [1] was “inactive” and the outcome [2] was “inactive”.

With `CCCCOCCOC(=O)COc1nc(Cl)c(Cl)cc1Cl` the outcome [1] was “inactive” and the outcome [2] was “inactive”.

With `OC1CCCC1` the outcome [1] was “inactive”, the outcome [2] was “inactive” and the outcome [5] was “inactive”.

With `NC(CO)(CO)CO` the outcome [1] was “inactive” and the outcome [2] was “inactive”.

`O=S1(=O)OC(c2ccc(O)cc2)(c2ccc(O)cc2)c2ccccc21` was tested, and the outcome [1] was “inactive”, the outcome [2] was “inactive” and the outcome [5] was “inactive”.

With `CC(C)c1ccc2cc(C(C)C)ccc2c1` the outcome [1] was “inactive”, the outcome [2] was “inactive” and the outcome [5] was “inactive”. The outcome [3] was “inactive” and the outcome [4] was “inactive”.

With `NC(=O)N=NC(N)=O` the outcome [1] was “inactive” and the outcome [2] was “inactive”.

With `CC(C)=CCC[C@H](C)CCO` the outcome [1] was “inactive”, the outcome [2] was “inactive” and the outcome [5] was “inactive”. The outcome [3] was “inactive” and the outcome [4] was “inactive”.

In the case of `CCCCC/C=C\CCC=O`, the outcome [1] is reported as “inactive”, the outcome [2] is reported as “inactive” and the outcome [3] is reported as “inactive”. For the same compound, the outcome [4] was “inactive”.

In the case of `CC(C)(C)c1ccc(N)cc1`, the outcome [1] is reported as “inactive”, the outcome [2] is reported as “inactive” and the outcome [5] is reported as “inactive”.

In the case of `O=C1CCCC1`, the outcome [1] is reported as “inactive”, the outcome [2] is reported as “inactive” and the outcome [5] is reported as “inactive”.

For `Cc1cc(C)c(C(=O)O)c(C)c1`, the outcome [1] was “inactive”, the outcome [2] was “inactive” and the outcome [5] was “inactive”.

In the case of `CCOC(=O)Cc1cccc2ccccc12`, the outcome [1] is reported as “inactive”, the outcome [2] is reported as “inactive” and the AC50 [5] is reported as 61.7 µM (active).

With `CC(C)(C)c1ccc(OC(=O)c2ccccc2O)cc1` the AC50 [1] was 14.5 µM (active), the outcome [2] was “inactive” and the AC50 [5] was 58.9 µM (active).

In the case of `C=CC(=O)NC(C)(C)CS(=O)(=O)O`, the outcome [1] is reported as “inactive”, the outcome [2] is reported as “inactive” and the outcome [5] is reported as “inactive”.

In the case of `CC(C)(C)c1ccc(-c2ccc(C(C)(C)C)cc2)cc1`, the outcome [1] is reported as “inactive”, the outcome [2] is reported as “inactive” and the outcome [5] is reported as “inactive”. The AC50 [3] was 77.8 µM (active) and the outcome [4] was “inactive”.

With `O=C(C(Cl)Cl)N1CCOC12CCCCC2` the outcome [1] was “inactive” and the outcome [2] was “inactive”.

With `CCCc1ccc(OC)cc1` the outcome [1] was “inactive”, the outcome [2] was “inactive” and the outcome [5] was “inactive”. The outcome [3] was “inactive” and the outcome [4] was “inactive”.

For `CC1=NN(c2cc(S(=O)(=O)O)ccc2Cl)C(=O)C1N=Nc1ccccc1` (configuration not stated), the outcome [1] was “inactive”, the outcome [2] was “inactive” and the outcome [5] was “inactive”.

In the case of `CO[Si](OC)(OC)c1ccccc1`, the outcome [1] is reported as “inactive”, the outcome [2] is reported as “inactive” and the outcome [5] is reported as “inactive”.

With `CNC(=S)NN` the outcome [1] was “inactive”, the outcome [2] was “inactive” and the outcome [5] was “inactive”.

In the case of `CCCCCCCCO[C@@H]1O[C@H](CO)[C@@H](O)[C@H](O)[C@H]1O`, the outcome [1] is reported as “inactive” and the outcome [2] is reported as “inactive”.

For `CC(=O)[C@H]1[C@H](C#N)C[C@H]2[C@@H]3CC=C4C[C@@H](O)CC[C@]4(C)[C@H]3CC[C@@]21C`, the outcome [1] was “inactive”, the outcome [2] was “inactive” and the outcome [5] was “inactive”.

In the case of `NC(=O)c1ccccc1O`, the outcome [1] is reported as “inactive” and the outcome [2] is reported as “inactive”.

`CC1=CC[C@H]2C[C@@H]1C2(C)C` was tested, and the outcome [1] was “inactive”, the outcome [2] was “inactive” and the outcome [5] was “inactive”.

With `CC(C)C1=CC2=CC[C@@H]3[C@](C)(CCC[C@@]3(C)C(=O)O)[C@H]2CC1` the AC50 [1] was 12 µM (active) and the outcome [2] was “inactive”.

For `CCCCCCCOC(=O)CCC`, the outcome [1] was “inactive”, the outcome [2] was “inactive” and the outcome [5] was “inactive”.

With `O=C(c1ccccc1)C1CCC1` the outcome [1] was “inactive”, the outcome [2] was “inactive” and the outcome [5] was “inactive”.

For `Cn1c([N+](=O)[O-])cnc1COC(N)=O`, the outcome [1] was “inactive”, the outcome [2] was “inactive” and the outcome [5] was “inactive”.

`c1c[nH]cn1` was tested, and the outcome [1] was “inactive”, the outcome [2] was “inactive” and the outcome [5] was “inactive”.

For `O=C(O)CCCC[C@@H]1SC[C@@H]2NC(=O)N[C@@H]21`, the outcome [1] was “inactive”, the outcome [2] was “inactive” and the outcome [5] was “inactive”.

`O=C1C(N(CO)C(=O)NCO)N(CO)C(=O)N1CO` (configuration not stated) was tested, and the outcome [1] was “inactive” and the outcome [2] was “inactive”.

With `O=C(C=Cc1ccccc1)OCc1ccccc1` the outcome [1] was “inactive”, the outcome [2] was “inactive” and the outcome [5] was “inactive”.

In the case of `CCCCC(CC)CCC(CC(C)C)OS(=O)(=O)O` (configuration not stated), the outcome [1] is reported as “inactive”, the outcome [2] is reported as “inactive” and the outcome [5] is reported as “inactive”.

`C=C1C2CCC(C2)C1(C)C` (configuration not stated) was tested, and the outcome [1] was “inactive”, the outcome [2] was “inactive” and the outcome [5] was “inactive”.

In the case of `Cc1ccc(C(C)c2ccc(C)c(C)c2)cc1C`, the AC50 [1] is reported as 84.6 µM (active), the AC50 [2] is reported as 70.3 µM (active) and the AC50 [5] is reported as 58 µM (active).
